ssDAF-12 act – S. stercoralis DAF-12 activation, primary screen. HEK293 ssDAF-12/GRIP1 lit1-tk-luc reporter, luminescence; % of 3 µM dafachronic acid response. AID 652126. activation, % at 6.8 µM. 370,000 compounds, 1% hits;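 active = activation above the mean over all tested compounds plus 3 SD, cut at about 0.9% in these data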;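 note: 0% = DMSO-only wells and 100% = 3 µM delta7-dafachronic acid wells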
AHR act – activators of human aryl hydrocarbon receptor. 320,000 compounds, 2.5% hits. AHR-responsive luciferase reporter cells, luminescence. activation, % at 5 µM. AID 2796. P35869; in the data active = activation above about 47%;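 note: 0% = vehicle wells and 100% = reference agonist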
DAX1 inh-1 – inhibits human nuclear receptor DAX1. P51843. HEK293 Gal4-DAX1 luciferase reporter, luminescence. inhibition, % at 6.75 µM. 340,000 compounds, 0.99% hits. AID 504766;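 active = inhibition above the mean over all tested compounds plus 3 SD, cut at about 4.2% in these data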;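 note: 0% = DAX1-transfected cells with DMSO and 100% = empty-vector control cells with DMSO; inhibition shows as a rise in luminescence from relieved DAX1 repression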
Target sequence (P51843 207-470 limits assumed): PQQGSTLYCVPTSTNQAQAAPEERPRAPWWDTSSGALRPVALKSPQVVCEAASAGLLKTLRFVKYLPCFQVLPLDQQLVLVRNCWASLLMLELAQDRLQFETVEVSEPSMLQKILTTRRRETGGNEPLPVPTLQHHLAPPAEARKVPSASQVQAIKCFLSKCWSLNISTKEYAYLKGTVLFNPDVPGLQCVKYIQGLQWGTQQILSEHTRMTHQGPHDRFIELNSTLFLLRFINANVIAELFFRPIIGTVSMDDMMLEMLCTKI
DAX1 inh-2 – blocks DAX1 repression of SF-1 activated StAR promoter. HEK293T StAR-luciferase reporter, SF-1/DAX-1 repression relief. inhibition, % at 6.8 µM. 370,000 compounds, 1.1% hits. AID 652010;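 active = inhibition above the mean over all tested compounds plus 3 SD, cut at about 3.6% in these data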;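 note: 0% = DAX-1 cells with DMSO and 100% = cells lacking DAX-1 with DMSO; higher inhibition means more luminescence from relief of DAX-1 repression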
hgDAF-12 ag – agonists of H. glycines DAF-12 nuclear receptor | HEK293 GAL4-hgDAF12 UAS-luciferase reporter, agonist luminescence; normalized to butyrate control | 370,000 compounds, 1.8% hits | activation, % at 6.8 µM;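 active = activation above a cutoff set at the mean of all screened compounds plus 3 SD, cut at about 10% in these data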;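 note: 0% = DMSO wells and 100% = sodium butyrate wells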
hcDAF12 agonist – activators of H. contortus DAF-12 nuclear receptor. activation, % at 6.8 µM. 370,000 compounds, 1.4% hits. HEK293 hcDAF-12 lit1-tk-luc reporter, luminescence; 0% DMSO, 100% Δ7-dafachronic acid. AID 652067;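 active = activation above the mean of all tested compounds plus 3 SD, cut at about 5.5% in these data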;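 note: 100% = response to 3 µM Δ7-dafachronic acid high control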
Numbers without * were called inactive; · = no result shown. A selection: hits, their analogues and other compounds. The true share with any hit is near 5.7%.

SMILES	ssDAF-12 act	AHR act	DAX1 inh-1	DAX1 inh-2	hgDAF-12 ag	hcDAF12 agonist
COC(=O)C1=C(C)N(Cc2cccc(C(F)(F)F)c2)C(=NCc2ccc3c(c2)OCO3)NC1c1cccc(F)c1 (configuration not stated)	-1	·	·	-2	-1	1
O=C(c1ccc(CSc2nc3ccncc3[nH]2)cc1)N1CCCCCC1	0	-1	-4	1	13*	4
Cc1ccccc1C(=O)NC1CCCCN(Cc2cccc(C(F)(F)F)c2)C1=O (configuration not stated)	-1	·	·	0	3	-2
COC(=O)c1ccc2nc(NC(=O)C3CC3)sc2c1	-1	-4	1	0	9	0
CC1CCCC(C)N1C(=O)CSc1nc2ccccc2s1 (configuration not stated)	0	19	5.0*	1	7	3
COc1ccc(OC)c(NC(=O)c2cc3ccccc3cc2OC)c1	-1	7	-2	0	1	-1
CC(=O)c1ccc(OCCNS(=O)(=O)c2ccc(-n3cnnn3)cc2)cc1	-1	1	0	-2	0	-2
O=C(Nn1cnnc1)c1ccc(Cl)cc1	-1	0	1	0	0	-1
CCOc1ccccc1OCCC(=O)OCC(=O)Nc1c(C)cc(C)cc1C	-1	-1	1	1	1	1
CCOC(=O)C1CCCN1C(=O)C1(NC(C)=O)CCCC1 (configuration not stated)	-1	·	2	0	12*	-1
CC(=O)Nc1ccc(NC(=O)COc2ccc(Br)cc2C)cc1	-2	2	2	1	1	-1
COc1ccc2c(c1)CCc1c(C(=O)NCC(C)C)noc1-2	0	-3	5.6*	3	13*	4
Cc1cc(=O)[nH]c(SCc2nc3ncccn3c2Br)n1	-1	5	0	0	-1	0
Cc1nn(-c2ccccc2)c(C)c1C(=O)OCc1ccc(C#N)cc1	-2	-5	1	-1	-1	-3
O=C(CSc1nnc(COc2ccc(Cl)cc2)o1)Nc1ccc(N2CCOCC2)cc1	-1	·	0	-2	-1	0
CCN(C(=O)CCS(=O)(=O)c1cccc2nonc12)c1ccc(F)cc1	-1	-1	-2	0	-1	-1
CCSc1nnc2nc3[nH]c4c(C)cccc4c3nn12	1.5*	54*	·	2	6	4
O=C(NCC(c1cccs1)N1CCOCC1)C1CCN(S(=O)(=O)c2cccc(C(F)(F)F)c2)CC1 (configuration not stated)	0	2	-1	0	1	-2
CCc1cccc2c(C(C)c3ccccc3O)c[nH]c12 (configuration not stated)	2.2*	·	·	0	5	4
CN(C)/C=C/C(=O)c1cnc(-c2ccccc2Cl)s1	-1	57*	2	2	0	2
Cc1ccc(NC(=O)c2oc3ccccc3c2NC(=O)c2ccc3c(c2)OCO3)cc1	1.1*	7	0	0	2	1
O=C(NCc1cccnc1)c1ccc(NC(=O)c2ccco2)cc1	-1	-5	1	0	1	0
COc1cc(-c2cc(NC=O)c3ncc(-c4ccc(C(C)=O)cc4)n3c2)ccc1O	-1	·	·	-1	11*	-3
O=C(NN1C(=O)c2cc(Br)ccc2NC1c1ccccc1Cl)c1ccncc1 (configuration not stated)	-1	49*	0	0	0	3
COc1ccc(-c2sc3cc4c(cc3c2C#CCO)OCO4)cc1	-2	77*	-2	-1	-1	-2
SMILES	ssDAF-12 act	AHR act	DAX1 inh-1	DAX1 inh-2	hgDAF-12 ag	hcDAF12 agonist
O=C(Nc1ccc(CN2CCOCC2)cc1)c1ccccc1F	0	7	0	3	12*	2
O=c1c(Cc2c(F)cccc2Cl)c(O)ccn1CCCn1ccnc1	-1	12	4.3*	0	2	0
O=[N+]([O-])c1cccc(I)c1	-2	·	·	0	1	-1
COC(=O)c1[nH]c2cc(OC)c(OC)cc2c1NC(=O)c1cccc(OC)c1	-1	62*	-1	-2	-4	0
O=C(CN1CCCC1)Nc1nc(-c2ccc3c(c2)CCN3C(=O)c2ccccc2F)cs1	·	-3	-1	·	·	·
Cc1c(C)c2c(C)nn(-c3ccccc3)c2[nH]c1=O	-1	96*	1	0	4	3
Cc1ccc2c(c1)c1c(n2CCc2ccc(C)nc2)CCN(C)C1	-1	5	0	0	1	0
CCc1noc(C)c1C(=O)Nc1nc2ccc(S(C)(=O)=O)cc2s1	-1	12	1	2	6	1
Cc1ccccc1CNC(=O)Nc1ccc(Cl)cc1	-1	0	5.5*	0	3	0
O=C(c1cccs1)N1C[C@@H](O)[C@H](n2cc(C3CC3)nn2)C[C@@H]1c1ccc(Cl)cc1	-1	·	0	0	-6	0
O=c1cc(-c2ccccc2)c2ccc(O)cc2o1	-1	2	1	0	1	0
C(=N\Nc1ncnc2sc3c(c12)CCC3)/c1cccs1	-1	56*	0	1	0	2
COc1ccccc1CC(=O)NCC(c1ccco1)N1CCCCC1 (configuration not stated)	-2	2	4.6*	1	3	-2
CCn1c(C)cc(/C=C2\NC(=O)N(CC(=O)Nc3ccc(F)cc3)C2=O)c1C	-2	24	0	-1	0	-1
COC(=O)C[C@@H]1CC[C@H]2[C@@H](COc3ccc(NC(=O)c4cc(C)on4)cc3C(=O)N2C)O1	-1	·	·	0	2	-1
Cc1ccc(OCc2cc(C(=O)N3CCN(C4CCCC4)CC3)no2)cc1C	-1	5	2	0	4	-1
O=C(NNc1nc2c(F)cccc2s1)c1ccc(F)cc1	1.3*	10	-1	0	2	3
C#CCn1cc(Cl)cc(C(=O)Nc2ccccc2)c1=O	-1	62*	2	0	-1	-1
CCCn1c(CN2CCN(C(=O)OCC)CC2)nc2cc(NC(=O)C(C)C)ccc21	-1	0	-1	0	1	-2
C/C(Cn1cnc([N+](=O)[O-])n1)=N\NC(=O)c1cccc(F)c1	1	7	2	0	11*	2
COc1ccccc1NC(=O)Nc1cccc(NC(C)=O)c1	-2	6	0	0	-3	-2
N/C(=N\OC(=O)c1ccc2c(c1)OCO2)c1ccncc1	-1	26	5.1*	1	7	3
CC(C)C1=CC2C3C(C(C(C)C)=CC(=O)[C@@]3(C)O)C1C(=O)C2(C)O (some centres not stated)	-1	·	·	1	-2	0
COc1ccc(-c2nc(-c3ccc(C(=O)O)cc3)no2)cc1	0	2	0	3.9*	12*	6.9*
